Results from PubChem BioAssay (Tox21).
Results filed as inconclusive are left out. Entries that show only a call come without a potency. Calls of active or inactive are those of the source. The call rests on the fitted dose curve.

Biological target: D(2) dopamine receptor (Homo sapiens) (UniProt P14416)
Assay: Dopamine D2 receptor (DRD2) small molecule agonists, cell-based qHTS assay (AID 1963594); further: nearly all actives have a fitted effect of over 35% in size
Settings: HEK293-DRD2 cAMP HTRF, agonist mode, 30 min; series mostly up to 92.4 µM
Description: National Center for Advancing Translational Sciences [NCATS]
Division of Preclinical Innovation [DPI]
U.S. Environmental Protection Agency [EPA]
National Institutes of Environmental Health Sciences [NIEHS]
National Toxicology Program [NTP]
U.S. Food and Drug Administration [FDA]
DRD2 is the D2 subtype of the dopamine receptor, which is coupled to Gi subtype of G protein-coupled receptor. This G protein-coupled receptor inhibits adenylyl cyclase activity. The DRD2-HEK293 cell line stably expressing D2 dopamine receptor can be used for screening agonists and antagonists of interactions between D2 and its ligands. The Hek293-DRD2 cAMP assay is based on HTRF technology. It measures changes of cAMP accumulation in response to Gi coupled GPCR activation or inhibition.
Tox21 Assay Protocol Summary:
DRD2-Hek293 cells were dispensed at 600 cells/3uL/well in 1536-well white plates using a Multidrop Dispenser. After the assay plates were incubated at a 37 C/5% CO2 incubator for 24 h, 1 uL of Ro20-1724 at final concentration of 0.1 mM was transferred to the assay plate by a Flying Reagent Dispenser. Following Ro20-1724 addition, 23 nL of compound dissolved in DMSO, positive controls or DMSO only was added to the assay plates via Wako pintool station. The assay plates were incubated at room temperature for 10 min. Next, 1 uL of NKH477 at 200nM was added into the plates. After the assay plates were incubated at room temperature for an additional 30 min, 2.5 ul/well of cAMP-d2 and 2.5 ul/well of anti-cAMP-cryptate were added respectively into the assay plates using a Flying Reagent Dispenser. The plates were incubated at room temperature for 1 h. The fluorescence intensity in the plates was measured at 340 nm excitation and 665 & 620 nm emission by an Envision plate reader.

Sequence of D(2) dopamine receptor (Homo sapiens) (P14416 whole entry, looked up): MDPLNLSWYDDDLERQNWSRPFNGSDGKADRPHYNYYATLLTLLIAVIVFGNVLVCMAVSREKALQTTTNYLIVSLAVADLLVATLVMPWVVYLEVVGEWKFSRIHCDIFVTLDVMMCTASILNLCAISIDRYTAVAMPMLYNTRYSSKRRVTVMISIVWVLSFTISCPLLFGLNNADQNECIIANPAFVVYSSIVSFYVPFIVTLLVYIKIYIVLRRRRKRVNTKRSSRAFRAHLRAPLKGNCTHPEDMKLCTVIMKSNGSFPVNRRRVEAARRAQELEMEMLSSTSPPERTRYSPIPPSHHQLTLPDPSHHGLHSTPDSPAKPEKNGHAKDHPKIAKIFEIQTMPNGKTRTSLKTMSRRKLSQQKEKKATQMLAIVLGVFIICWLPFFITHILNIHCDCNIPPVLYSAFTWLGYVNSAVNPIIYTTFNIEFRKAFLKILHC

SMILES	Potency	activation
O=[N+]([O-])c1cc(C2CCCCC2)c(O)c([N+](=O)[O-])c1	inactive	
COC(OC)(C(=O)c1ccccc1)c1ccccc1	inactive	
O=C(O)O		-1.72% [at 8.39 µM] (inactive)
C/C=C/C=C/C=O	inactive	
CC[N+](CC)(CC(=O)Nc1c(C)cccc1C)Cc1ccccc1 (tested in a mixture with another compound)	inactive	
O=C1NCCN1	inactive	
CCN(CC)c1cccc(O)c1	inactive	
CC1=C(/C=C/C(C)=C/C=C/C(C)=C/C=O)C(C)(C)CCC1	inactive	
O=C(O)CCCCCCCCCCCBr	inactive	
CNC(=S)NN	inactive	
CSc1ccc(C=O)cc1	inactive	
CCCCCCCCCCCCCCC	inactive	
CC1=C(C(=O)O)N2C(=O)[C@@H](NC(=O)[C@H](N)C3=CCC=CC3)[C@H]2SC1	inactive	
CCCCCCCCCCO[C@@H]1O[C@H](CO)[C@@H](O)[C@H](O)[C@H]1O	inactive	
C=CC(C)(CCC=C(C)C)OC(=O)CC(C)C (stereo not given)	inactive	
CN(C)C(=N)N=C(N)N	inactive	
NCCCN(CCO)CCO	inactive	
COC(=O)C1=C(C)NC(C)=C(C(=O)OCCc2ccc(N3CCN(C(c4ccccc4)c4ccccc4)CC3)cc2)C1c1cccc([N+](=O)[O-])c1 (stereo not given)	inactive	
Cc1ccc2ccc(Cl)cc2n1	inactive	
COc1ccc2cc1Oc1ccc(cc1)C[C@H]1c3c(cc4c(c3Oc3cc5c(cc3OC)CCN(C)[C@@H]5C2)OCO4)CCN1C	inactive	

SMILES	Potency	activation
COc1cc2c(cc1OC)-c1cc(=Nc3c(C)cc(C)cc3C)n(C)c(=O)n1CC2	inactive	
C=C(C)C(=O)OCCOC1CC2CC1C1C=CCC21 (stereo not given)	inactive	
CCC(Cl)CCC(Cl)C(Cl)CC(Cl)C(Cl)C(Cl)CCl (stereo not given)	inactive	
C(=C(c1ccccc1)c1ccccc1)c1ccccc1	inactive	
CN(C)CCOC(c1ccccc1)c1ccccc1	inactive	
CN1C(C(=O)Nc2ccccn2)=C(O)c2sccc2S1(=O)=O	inactive	
CC(O)CC(C)O (stereo not given)	inactive	
CCCC(=O)OCC	inactive	
CC(C)(C)C1CCC(CC2=C(O)c3ccccc3C(=O)C2=O)CC1 (stereo not given)	inactive	
CC(C)c1ccc(O)c(C(C)C)c1	inactive	
Cc1ccc(N/N=c2\c(=O)cc/c(=N\Nc3ccc(S(=O)(=O)O)cc3)c2=O)c(C)c1	inactive	
Cc1nn(C)c(Oc2ccccc2)c1/C=N/OCc1ccc(C(=O)OC(C)(C)C)cc1	inactive	
CCCCCC/C=C/C=O	inactive	
CC(=O)N[C@@H](CCC(=O)O)C(=O)O	inactive	
CC1(C)SC(C)(C)SC(C)(C)S1	inactive	
O=C(/C=C/c1ccccc1)OCCc1ccccc1	inactive	
O=C1CCCCC1C1CCCCC1 (stereo not given)	inactive	
SCCc1cnccn1	inactive	
CCCOC(OCCC)OCCC	inactive	
CCCCc1oc2ccccc2c1C(=O)c1cc(I)c(OCCN(CC)CC)c(I)c1	inactive	
